Laboratory results reported in PubChem BioAssay (NCI).
The panel holds about 79,000 compounds, 15% with a hit somewhere; the sample as a whole holds those more often. Values without a mark were called inactive. Activity calls are given as the source filed them. Cut-off read from the data, not from the text of the source: active = growth inhibition above about 70%; inactive = the rest.

Assays:
[1] = NCI Yeast Anticancer Drug Screen. Data for the rad50 strain (AID 155);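 note: 0% = growth of vehicle-only cultures of the same strain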; conditions: S. cerevisiae rad50 strain growth inhibition; at 50.0 µM; active compounds read high
Method in brief: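 Relative growth inhibition (compound vs vehicle) was measured in yeast with a defined repair-gene alteration.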

[2] = NCI Yeast Anticancer Drug Screen. Data for the mec2-1 strain (AID 157); conditions: S. cerevisiae mec2-1 strain, at 50.0 µM, active compounds read high
Method in brief: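 Test agents were screened against the mec2-1 yeast strain, with defined DNA repair or cell cycle alteration. Growth was scored as inhibition against vehicle-only controls.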

[3] = NCI Yeast Anticancer Drug Screen. Data for the sgs1 mgt1 strain (AID 161);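 note: 0% = growth of cultures given vehicle only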; conditions: S. cerevisiae sgs1 mgt1 strain, at 50.0 µM, active compounds read high
Method in brief: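 Read-out: growth inhibition vs vehicle controls. Cells: mutant yeast strain deficient in DNA damage repair.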

[4] = NCI Yeast Anticancer Drug Screen. Data for the cln2 rad14 strain (AID 165);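 note: 0% = growth equal to vehicle treated cultures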; conditions: S. cerevisiae cln2 rad14 strain, at 50.0 µM, active compounds read high
Method in brief: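 Growth of compound-exposed yeast (cln2 rad14 genotype) measured and expressed as inhibition relative to vehicle.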

[5] = NCI Yeast Anticancer Drug Screen. Data for the bub3 strain (AID 167); conditions: S. cerevisiae bub3 mutant strain, at 50.0 µM, active compounds read high
Method in brief: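 Screening used yeast with an engineered genetic alteration affecting cell cycle control. Compound-exposed cultures were compared with vehicle cultures, and reduced growth was taken as inhibition.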

[6] = NCI Yeast Anticancer Drug Screen. Data for the mlh1 rad18 strain (AID 175); conditions: S. cerevisiae mlh1 rad18 strain growth inhibition; at 50.0 µM; active compounds read high
Method in brief: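 In this whole-cell yeast screen, a strain with altered DNA damage repair is challenged with compound, and its growth is measured against matched vehicle-treated controls.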

| Compound | growth inhibition [1] | growth inhibition [2] | growth inhibition [3] | growth inhibition [4] | growth inhibition [5] | growth inhibition [6] |
| --- | --- | --- | --- | --- | --- | --- |
| COC(=O)COc1ccc(Cl)cc1C(=O)O | 23.5% | 6.1% | 9.8% | -11.8% | 27.5% | 17.1% |
| CCOC(=O)/C(C#N)=C/NCC1CC1 | -21.8% | -33.5% | 1.6% | 10.6% | -33.2% | -22.6% |
| CCCC(O)(c1ccccc1)c1ccccc1 | 5.4% | 2.95% | -2.95% | -6.4% | -4.5% | 4.5% |
| CN1C(=O)C2C(C1=O)[C@H]1c3ccccc3C=CN1[C@@H]2C(=O)c1ccccc1 (stereo partly drawn) | 13.2% | 7.7% | -0.25% | 0.6% | -3.8% | 10.1% |
| CC(C)(C)OC(=O)NCS(=O)(=O)N(Cc1ccccc1)Cc1ccccc1 | 91.8% (active) | 89% (active) | 51.7% | 82.6% (active) | 79.4% (active) | 89.7% (active) |
| Cc1cc(OCCCC[N+](C)(C)Cc2ccc(Br)o2)c(C(C)C)cc1Cl | 99.5% (active) | 99.5% (active) | 99.2% (active) | 99.3% (active) | 99.2% (active) | 99.3% (active) |
| C=CC1ON(C)CCc2cc(OC)c(OC)cc21 (stereo not drawn) | -4.9% | -1% | -53.5% | 15.1% | -1.8% | -9.9% |
| CCOc1ccccc1NC(=O)C1=C(C)NC(C)=C(C(=O)Nc2ccccc2OCC)C1c1ccc2c(c1)OCO2 | 9.5% | 44.5% | 41.3% | 23.2% | 43.1% | 39.9% |
| CN1C(=O)C(=O)N2c3ccc(Cl)cc3C3(c4ccccc4)N=CC12O3 (stereo not drawn) | 9.3% | 3.05% | 6% | 5% | -8.4% | -3.1% |
| CCCCC(CC)C(=S)N1CCOCC1 (stereo not drawn) | 0.95% | -30.4% | -18.8% | 7.25% | -4.65% | -9.25% |
| CCOC(=O)c1c(-c2ccccc2)c(C)cn1C | -16.1% | -26% | -24.9% | 11% | -7.75% | 1% |
| CC(NC(=O)C(CC(=O)OCc1ccccc1)NC(=O)OCc1ccccc1)c1ccccc1 (stereo not drawn) | 9.5% | -20.5% | 9.15% | -21.6% | -17.4% | -1.3% |
| CCOC(=O)c1ccc(NC(=O)SCCC(=O)O)cc1 | 20.9% | -19.9% | -7.1% | 15.8% | -10.2% | 13.8% |
| CC/C(Cl)=N\OC(=O)Nc1ccc(F)cc1F | 2.2% | -12.1% | -4.05% | 7.05% | -6.45% | -26.4% |
| O=C(N=Nc1c(O)[nH]c2c(Cl)cc(Cl)cc12)c1ccccc1O | -1.1% | -0.55% | -9.5% | 12.5% | -8.95% | 3.85% |
| OCc1sccc1-n1cccc1 | -19.4% | -47.5% | -16.6% | 5.75% | -48.5% | -28.6% |
| O=C(O)Cc1n[nH]c(=O)c2ccccc12 | -21.1% | -5.2% | -0.45% | -2.75% | -25.9% | -7.7% |
| CC(C)(c1ccsc1)c1sccc1C(=O)O | -4.7% | 2.95% | 8.55% | -19.4% | -2.95% | 16.2% |
| CSc1nc(-c2ccccc2)c(C(=O)NC(C)CN2CCCCC2)s1 (stereo not drawn) | 13.5% | 5.15% | 7.45% | 11% | -3.2% | 11.1% |

| Compound | growth inhibition [1] | growth inhibition [2] | growth inhibition [3] | growth inhibition [4] | growth inhibition [5] | growth inhibition [6] |
| --- | --- | --- | --- | --- | --- | --- |
| Cc1cc(=O)c2cc3ccc4cccc5ccc(c2[nH]1)c3c45 | -12.6% | -8.35% | -10.1% | -24.3% | -6.85% | -5.85% |
| O=C(O)c1cc(-c2ccccc2)nc2c(Cl)cc(Cl)cc12 | -12.9% | -28.8% | -1.85% | 9.8% | -16.4% | -3.6% |
| C=C1CC(C)(COc2cc(=O)oc3ccccc23)OC1=O (stereo not drawn) | 51% | 30.3% | 53.2% | 38.5% | 25.6% | 40.5% |
| O=C(N/C(=C/c1ccc(Cl)cc1)c1nc2ccccc2c(=O)n1Nc1ccc([N+](=O)[O-])cc1[N+](=O)[O-])c1ccccc1 | -19% | -5% | -19.7% | 0.3% | -21.6% | -17.5% |
| CC(=O)Nc1ccc(C2SCc3nc4ccccc4n32)cc1 (stereo not drawn) | -21.5% | -11.1% | -32.5% | -34.2% | -24.9% | -48.8% |
| CC(=O)c1cccc(C(C)=O)n1 | -24.2% | -36.1% | -35.9% | 18.1% | -19.8% | 9.6% |
| COC(=O)C(=O)c1cc(C)n(C)c(=O)c1CN1C(=O)c2ccccc2C1=O | -14.2% | 14.8% | 13.8% | -18.9% | -11.8% | -12.8% |
| COC(=O)c1ccc(CSc2ccccc2NC(=S)Nc2cccc(SC)c2)o1 | -15.2% | -38.8% | -18.6% | 5.9% | -31.9% | -26.6% |
| NC(CC(=O)O)CC(=O)O | 12.9% | 2.6% | 1.8% | 14.7% | 5.65% | 17.8% |
| NNC(=O)Cc1c[nH]c2ccccc12 | 7.1% | 9.4% | 5.85% | -7.55% | 6% | 2.25% |
| CCOC(=O)CCC[Si](CC)(CC)CC | 13.9% | 12.3% | 1.5% | -22.1% | -15% | 5.9% |
| COc1ccc([N+](=O)[O-])c2c(NCC(O)CO)ccnc12 (stereo not drawn) | -0.35% | -11% | -9.7% | -8.2% | -25.1% | -47.2% |
| O=c1ccn(Cc2ccccc2)c(=O)[nH]1 | 25.6% | -10.3% | 4.35% | -29.4% | -3.95% | 21.9% |
| O=c1[nH]c(=O)c2ncn(-c3ccc([N+](=O)[O-])cn3)c2[nH]1 | 20.8% | 7.3% | 9.95% | 5.4% | 8.6% | -27.6% |
| COc1ccc(CN2C(=O)C(=O)N(C)C2=O)c2ccccc12 | 36.9% | 4.65% | 13.8% | 18.1% | 18.5% | 23.6% |
| COC(=O)CC(NC(=O)OCc1ccccc1)C(=O)NC(COC(C)=O)C(=O)NCC(=O)OCc1ccccc1 (stereo not drawn) | 28.4% | 10.4% | 10.3% | 15.6% | 3.2% | 16.4% |
| CC(=O)Nc1nc(NC(C)=O)c2[nH]c(CO)nc2n1 | -4.2% | -10.4% | -11.8% | -33.6% | -61.3% | -11.7% |
| N#C/C(=C\c1ccco1)c1ccc([N+](=O)[O-])cc1 | 16.2% | 15.1% | 25.6% | -0.25% | 42.3% | 14.3% |
| Cc1ccc(CCn2cnc3c(N(CCO)CCO)ncnc32)cc1 | -8.45% | 23.8% | -6.85% | 15.6% | 7.95% | -9.6% |
